# Test results from PubChem BioAssay (Tox21).
# Records with an inconclusive call do not appear. Entries that show only a call come without a potency. The source made the active and inactive calls. Unless noted, calls come from the whole dose curve; as a rule, active = well fitted curve in the direction sought with a large enough effect in the repeat runs; inconclusive = weak or mixed curves; inactive = flat fitted curve, though single readings scatter.
# Key:
# [1] = qHTS assay to test for compound auto fluorescence at 535 nm (green) in HEK293 cells (AID 720680)
# [2] = qHTS assay to test for compound auto fluorescence at 460 nm (blue) in HEK293 cell free culture (AID 720681)
# Method in brief: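 Test compounds were pinned into cell-free culture medium (DMEM with 10% FBS) and fluorescence was read directly at Ex/Em 405/460 nm. Signals were expressed as fluorescence equivalents of triamterene, with DMSO vehicle as control.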
# [3] = qHTS assay to test for compound auto fluorescence at 535 nm (green) in HEK293 cell free culture (AID 720682)
# Method in brief: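 Green-label autofluorescence (485 nm excitation, 535 nm emission) measured on compound added to cell-free culture medium (DMEM, 10% FBS). Output is expressed relative to fluorescein.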
# [4] = qHTS assay to test for compound auto fluorescence at 590 nm (red) in HEK293 cell free culture (AID 720683)
# Method in brief: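 Tox21 10K library compounds were pinned into cell-free DMEM with 10% FBS and fluorescence was read at excitation 540 nm. Activity is expressed as Rose Bengal sodium equivalency.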
# [5] = qHTS assay to test for compound auto fluorescence at 590 nm (red) in HepG2 cell free culture (AID 720684)
# Method in brief: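 Measured in medium alone (MEM containing 10% FBS) following pintool addition of compound; emission at 590 nm with 540 nm excitation, referenced to Rose Bengal sodium.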
# [6] = qHTS assay to test for compound auto fluorescence at 460 nm (blue) in HepG2 cell free culture (AID 720685)
# Method in brief: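 Compound (23 nL) or DMSO pinned into cell-free MEM with 10% FBS; blue fluorescence read at 405/460 nm excitation/emission, expressed as auto-fluorescence equivalency to triamterene.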
# [7] = qHTS assay to test for compound auto fluorescence at 460 nm (blue) in HepG2 cells (AID 720687)
# Method in brief: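 Cells (2,000/well in MEM with 10% FBS) attached overnight at 37 C, then were exposed to compound or DMSO for 1 hr at 37 C, 5% CO2. Fluorescence read at Ex/Em 405/460 nm, expressed as triamterene-equivalent signal.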
# [8] = target: Glucocorticoid receptor (Homo sapiens) (UniProt P04150); assay: qHTS assay to identify small molecule agonists of the glucocorticoid receptor (GR) signaling pathway (AID 720691; active = well fitted activation curve with a large enough effect in the signal ratio in the repeat runs, not every such curve was filed as active; the % refers to the signal ratio)
# Sequence of Glucocorticoid receptor (Homo sapiens) (P04150 whole entry, looked up): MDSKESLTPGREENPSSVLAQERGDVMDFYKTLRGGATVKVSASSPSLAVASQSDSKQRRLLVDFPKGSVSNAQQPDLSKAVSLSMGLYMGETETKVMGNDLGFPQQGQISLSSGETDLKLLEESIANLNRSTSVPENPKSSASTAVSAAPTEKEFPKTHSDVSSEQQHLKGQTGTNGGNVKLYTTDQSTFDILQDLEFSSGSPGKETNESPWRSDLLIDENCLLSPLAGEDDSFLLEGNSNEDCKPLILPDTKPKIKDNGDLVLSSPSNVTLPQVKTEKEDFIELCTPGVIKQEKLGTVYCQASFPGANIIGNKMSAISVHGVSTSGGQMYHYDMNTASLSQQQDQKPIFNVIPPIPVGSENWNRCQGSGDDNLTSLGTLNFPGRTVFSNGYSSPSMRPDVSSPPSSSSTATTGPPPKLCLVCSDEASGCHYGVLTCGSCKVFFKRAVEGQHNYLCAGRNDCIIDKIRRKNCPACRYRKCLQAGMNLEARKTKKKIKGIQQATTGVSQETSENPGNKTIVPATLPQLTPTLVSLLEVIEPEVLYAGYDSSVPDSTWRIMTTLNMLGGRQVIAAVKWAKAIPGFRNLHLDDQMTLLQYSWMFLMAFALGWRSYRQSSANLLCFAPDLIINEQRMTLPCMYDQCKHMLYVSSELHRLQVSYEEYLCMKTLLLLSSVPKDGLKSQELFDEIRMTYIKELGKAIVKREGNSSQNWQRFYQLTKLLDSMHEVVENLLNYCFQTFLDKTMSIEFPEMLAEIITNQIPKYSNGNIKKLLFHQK
# Method in brief: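 GR-bla HeLa cells (beta-lactamase reporter under glucocorticoid response element) were plated 4 h at 37 C/5% CO2, given compounds in DMSO, and incubated 18 h at 37 C. LiveBLAzer B/G FRET substrate was added for 2 h at room temperature, then fluorescence intensity read.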
# [9] = target: Glucocorticoid receptor (Homo sapiens) (UniProt P04150); assay: qHTS assay to identify small molecule antagonists of the glucocorticoid receptor (GR) signaling pathway (AID 720692; active = well fitted inhibition curve with a large enough effect in the signal ratio in the repeat runs, not every such curve was filed as active; the % refers to the signal ratio; note: potency is the fitted concentration of half-maximal effect)
# Method in brief: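 GR-bla HeLa cells (beta-lactamase reporter under glucocorticoid response element) were pre-plated 4 h at 37 C, treated with compounds plus 5 nM dexamethasone (final) for 18 h, then read by LiveBLAzer B/G FRET fluorescence after 2 h.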
# [10] = qHTS assay to test for compound auto fluorescence at 535 nm (green) in HepG2 cell free culture (AID 720686)
Structure (SMILES),outcome [1],outcome [2],outcome [3],outcome [4],outcome [5],outcome [6],outcome [7],outcome [8],Potency [9],outcome [10]
c1ccc2c(c1)oc1ccccc12,inactive,inactive,inactive,inactive,inactive,inactive,inactive,inactive,inactive,–
CC1OC(C)OC(C)O1 (stereo unspecified),inactive,inactive,inactive,inactive,inactive,inactive,–,–,–,inactive
CC(C#N)CCC#N (stereo unspecified),inactive,inactive,inactive,inactive,inactive,inactive,inactive,inactive,inactive,inactive
CCCN(CCC)c1c([N+](=O)[O-])cc(C(F)(F)F)cc1[N+](=O)[O-],inactive,inactive,inactive,inactive,inactive,inactive,inactive,–,–,–
CC(C)(Cl)Cl,inactive,inactive,inactive,inactive,inactive,inactive,inactive,inactive,inactive,inactive
Cc1ccc(N)cc1Cl,inactive,inactive,inactive,inactive,inactive,inactive,inactive,–,–,inactive
c1ccc(OP(Oc2ccccc2)Oc2ccccc2)cc1,inactive,inactive,inactive,inactive,inactive,inactive,inactive,inactive,inactive,inactive
O=C1CCCN1,inactive,inactive,inactive,inactive,inactive,inactive,inactive,inactive,inactive,inactive
CC(Oc1ccc(Cl)cc1Cl)C(=O)O (stereo unspecified),inactive,inactive,inactive,inactive,inactive,inactive,inactive,inactive,inactive,inactive
CN(C)CCO,inactive,inactive,inactive,inactive,inactive,inactive,–,inactive,inactive,inactive
CCCCOC(=O)c1ccccc1C(=O)OCCCC,inactive,inactive,inactive,inactive,inactive,inactive,inactive,inactive,–,inactive
O=c1ccc(=O)[nH][nH]1,inactive,inactive,inactive,inactive,inactive,inactive,inactive,–,–,–
Nc1ccc(Cc2ccc(N)cc2)cc1,inactive,–,inactive,inactive,inactive,inactive,inactive,inactive,inactive,inactive
O=c1[nH]c(=O)[nH]c(=O)[nH]1,inactive,–,inactive,inactive,inactive,inactive,–,inactive,inactive,–
CC(C)(C)C(O)(CCc1ccc(Cl)cc1)Cn1cncn1 (stereo unspecified),inactive,–,inactive,inactive,inactive,inactive,inactive,inactive,43.6 µM (active),–
CCCCCCCCCl,inactive,–,inactive,inactive,inactive,inactive,–,inactive,inactive,–
ClCCBr,inactive,–,inactive,inactive,inactive,inactive,inactive,–,–,–
CCC12COCN1COC2,inactive,–,inactive,inactive,inactive,inactive,inactive,–,–,inactive
CON(C)C(=O)Nc1ccc(Cl)c(Cl)c1,inactive,–,inactive,inactive,inactive,inactive,–,inactive,inactive,–
CN(N=O)c1ccccc1,inactive,–,inactive,inactive,inactive,inactive,–,inactive,inactive,–
O=NN1CCCCCCC1,inactive,–,inactive,inactive,inactive,inactive,–,inactive,inactive,inactive
c1cc2c3c(cccc3c1)CC2,inactive,–,inactive,inactive,inactive,inactive,inactive,inactive,inactive,–
COC(=O)NS(=O)(=O)c1ccc(N)cc1,inactive,–,inactive,inactive,inactive,inactive,inactive,inactive,inactive,inactive
COC(=O)c1ccccc1N,inactive,–,inactive,inactive,inactive,inactive,–,inactive,inactive,inactive
C=CCO,inactive,inactive,inactive,inactive,inactive,inactive,inactive,inactive,inactive,–
O=S(=O)(c1ccc(Cl)cc1)c1cc(Cl)c(Cl)cc1Cl,inactive,inactive,inactive,inactive,inactive,inactive,–,inactive,–,–
CC1C=[C-]C=C1.[C-]#[O+].[C-]#[O+].[C-]#[O+].[Mn],inactive,–,inactive,inactive,inactive,inactive,–,inactive,inactive,inactive
